Measurements: PubChem BioAssay (EPA / NIEHS)
Results filed as inconclusive are left out. Activity calls are given as the source filed them. Rule for the calls: active = hit-call score of the fitted dose curve at least 0.9, where 1 is the maximum; inconclusive = response in the unintended direction; inactive = score below 0.9.

Legend:
[1] = biological target: guinea pig Opioid, Kappa 1 Receptor (OpiateK), OPRK1 (gene 100135587) (UniProt P41144); assay: NVS_GPCR_gOpiateK: NovaScreen (NVS) G Protein-Coupled Receptor Assay for guinea pig Opioid, Kappa 1 Receptor (OpiateK) (AID 2283252);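 note: radioligand displacement from kappa opioid receptor in guinea pig cerebellar membranes; active means reduced radioligand binding relative to DMSO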
Outline: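 Radioligand competition binding using guinea pig cerebellum membrane fraction; 2 h exposure; filter radiodetection. Single concentration 25 uM (duplicate), follow-up concentration-response for actives.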

[2] = biological target: human Adenosine A1 Receptor (AdoRA1), ADORA1 (gene 134) (UniProt P30542); assay: NVS_GPCR_hAdoRA1: NovaScreen (NVS) G Protein-Coupled Receptor Assay for human Adenosine A1 Receptor (AdoRA1) (AID 2283254)
Outline: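 Hum. cortical membranes + radioligand, cmpd 1 h; filtration, scintillation count. Readout = decrease vs DMSO. Primary 25 uM dup; hits → conc. series.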

[3] = biological target: human Sirtuin 3 (SIRT3), SIRT3 (gene 23410) (UniProt Q9NTG7); assay: NVS_ENZ_hSIRT3: NovaScreen (NVS) Enzymatic Assay for human Sirtuin 3 (SIRT3) (AID 2283222)
Outline: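 Cell-free enzyme assay with recombinant protein and fluorescent substrate, product separated by electrophoretic mobility shift; read 1 hour after dosing. Screened in duplicate at 25 uM, then singleton concentration-response up to 50 uM; loss of signal versus DMSO.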

[4] = biological target: sheep Cyclooxygenase-1 (Cox1), PTGS1 (gene 443551) (UniProt P05979); assay: NVS_ENZ_oCOX1: NovaScreen (NVS) Enzymatic Assay for sheep Cyclooxygenase-1 (Cox1) (AID 2283239);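 note: actives reduce cyclooxygenase activity so potencies are for inhibitors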
Outline: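 Cell-free colorimetric assay of enzyme activity in a native extract of ovine seminal vesicles. Absorbance was read 0.66 hour after compound addition. Loss of signal relative to the DMSO negative control was scored, with actives from the 25 uM duplicate primary screen retested in concentration series.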

[5] = biological target: human SRC Proto-Oncogene, Non-receptor Tyrosine Kinase (SRC), SRC (gene 6714) (UniProt P12931); assay: NVS_ENZ_hSRC: NovaScreen (NVS) Enzymatic Assay for human SRC Proto-Oncogene, Non-receptor Tyrosine Kinase (SRC) (AID 2283223)
Outline: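 Compounds passing 30% inhibition at 25 uM (duplicate) were titrated to a top concentration of 50 uM. Enzyme activity read by fluorescence with mobility-shift substrate/product separation after 1 h; DMSO baseline.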

[6] = biological target: guinea pig Leukotriene D4 Receptor (LTD4), CYSLTR1 (gene 100135514) (UniProt Q2NNR5); assay: NVS_GPCR_gLTD4: NovaScreen (NVS) G Protein-Coupled Receptor Assay for guinea pig Leukotriene D4 Receptor (LTD4) (AID 2283248)
Outline: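 Guinea pig lung membrane preparation; bound radioligand measured by filter scintillation after 1 h, loss of signal versus DMSO marking displacement. Compounds tested at 25 uM in duplicate, hits retested to max 50 uM.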

[7] = biological target: human Adenosine A2a Receptor (AdoRA2a), ADORA2A (gene 135) (UniProt P29274); assay: NVS_GPCR_hAdoRA2a: NovaScreen (NVS) G Protein-Coupled Receptor Assay for human Adenosine A2a Receptor (AdoRA2a) (AID 2283256)
Outline: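 HEK293-derived receptor preparation, radioligand displacement, 1.5 h, filtration + scintillation read. Loss of bound signal scored vs DMSO. Single-point 25 uM in duplicate first, then concentration-response for actives.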

Chain of sheep Cyclooxygenase-1 (Cox1), PTGS1 (gene 443551) (P05979 whole entry, looked up): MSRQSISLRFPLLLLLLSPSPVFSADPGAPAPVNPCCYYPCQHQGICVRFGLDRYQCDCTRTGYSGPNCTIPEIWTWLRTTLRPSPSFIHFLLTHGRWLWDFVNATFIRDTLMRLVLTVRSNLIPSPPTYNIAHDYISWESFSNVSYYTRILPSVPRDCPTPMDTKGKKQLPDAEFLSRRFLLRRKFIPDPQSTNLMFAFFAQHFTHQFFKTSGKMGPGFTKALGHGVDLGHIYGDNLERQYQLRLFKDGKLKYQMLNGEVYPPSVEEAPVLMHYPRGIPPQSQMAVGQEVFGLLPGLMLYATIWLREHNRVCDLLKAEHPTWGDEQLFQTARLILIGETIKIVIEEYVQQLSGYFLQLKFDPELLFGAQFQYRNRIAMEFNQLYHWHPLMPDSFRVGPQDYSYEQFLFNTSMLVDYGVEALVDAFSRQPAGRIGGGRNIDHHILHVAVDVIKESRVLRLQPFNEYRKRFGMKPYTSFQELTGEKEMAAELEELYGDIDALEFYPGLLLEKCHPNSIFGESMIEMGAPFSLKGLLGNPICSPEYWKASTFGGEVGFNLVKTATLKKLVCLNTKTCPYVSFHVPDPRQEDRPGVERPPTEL
Chain of guinea pig Leukotriene D4 Receptor (LTD4), CYSLTR1 (gene 100135514) (Q2NNR5 whole entry, looked up): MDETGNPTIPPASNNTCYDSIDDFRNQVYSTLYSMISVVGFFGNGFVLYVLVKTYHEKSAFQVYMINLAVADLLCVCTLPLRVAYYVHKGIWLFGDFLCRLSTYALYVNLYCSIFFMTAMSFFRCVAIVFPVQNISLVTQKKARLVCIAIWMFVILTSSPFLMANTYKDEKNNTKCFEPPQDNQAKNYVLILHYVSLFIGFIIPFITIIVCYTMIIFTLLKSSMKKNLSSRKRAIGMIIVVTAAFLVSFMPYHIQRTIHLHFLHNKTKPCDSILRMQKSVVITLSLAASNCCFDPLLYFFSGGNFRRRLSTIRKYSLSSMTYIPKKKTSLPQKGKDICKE
Chain of guinea pig Opioid, Kappa 1 Receptor (OpiateK), OPRK1 (gene 100135587) (P41144 whole entry, looked up): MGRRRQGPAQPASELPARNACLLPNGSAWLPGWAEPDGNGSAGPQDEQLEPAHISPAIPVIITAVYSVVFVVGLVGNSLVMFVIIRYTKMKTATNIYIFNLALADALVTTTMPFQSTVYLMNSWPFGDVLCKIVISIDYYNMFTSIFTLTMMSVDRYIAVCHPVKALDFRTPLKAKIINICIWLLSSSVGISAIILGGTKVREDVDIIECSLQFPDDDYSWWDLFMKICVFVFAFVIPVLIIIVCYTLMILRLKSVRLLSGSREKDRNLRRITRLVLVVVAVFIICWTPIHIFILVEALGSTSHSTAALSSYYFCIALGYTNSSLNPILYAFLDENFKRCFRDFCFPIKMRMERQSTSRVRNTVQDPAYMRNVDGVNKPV
Chain of human Adenosine A1 Receptor (AdoRA1), ADORA1 (gene 134) (P30542 whole entry, looked up): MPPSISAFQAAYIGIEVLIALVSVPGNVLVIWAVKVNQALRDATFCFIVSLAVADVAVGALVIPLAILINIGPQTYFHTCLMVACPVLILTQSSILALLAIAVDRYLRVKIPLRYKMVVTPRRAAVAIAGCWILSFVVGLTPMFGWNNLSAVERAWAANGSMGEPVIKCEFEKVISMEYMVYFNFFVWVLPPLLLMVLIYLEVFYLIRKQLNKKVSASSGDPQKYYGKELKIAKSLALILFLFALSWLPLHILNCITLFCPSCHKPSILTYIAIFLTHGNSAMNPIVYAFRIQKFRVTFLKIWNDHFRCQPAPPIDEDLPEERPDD
Chain of human Adenosine A2a Receptor (AdoRA2a), ADORA2A (gene 135) (P29274 whole entry, looked up): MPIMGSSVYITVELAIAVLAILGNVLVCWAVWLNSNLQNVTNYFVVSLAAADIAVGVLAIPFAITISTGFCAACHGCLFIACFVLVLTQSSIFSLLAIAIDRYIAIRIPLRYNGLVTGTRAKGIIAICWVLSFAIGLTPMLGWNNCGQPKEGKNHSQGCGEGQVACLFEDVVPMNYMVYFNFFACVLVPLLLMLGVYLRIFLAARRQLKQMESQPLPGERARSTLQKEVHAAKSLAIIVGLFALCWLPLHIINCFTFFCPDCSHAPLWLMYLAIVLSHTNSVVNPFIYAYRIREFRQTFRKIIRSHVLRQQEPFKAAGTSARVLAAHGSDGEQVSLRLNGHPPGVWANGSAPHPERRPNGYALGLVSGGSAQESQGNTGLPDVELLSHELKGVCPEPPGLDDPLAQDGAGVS
Chain of human SRC Proto-Oncogene, Non-receptor Tyrosine Kinase (SRC), SRC (gene 6714) (P12931 whole entry, looked up): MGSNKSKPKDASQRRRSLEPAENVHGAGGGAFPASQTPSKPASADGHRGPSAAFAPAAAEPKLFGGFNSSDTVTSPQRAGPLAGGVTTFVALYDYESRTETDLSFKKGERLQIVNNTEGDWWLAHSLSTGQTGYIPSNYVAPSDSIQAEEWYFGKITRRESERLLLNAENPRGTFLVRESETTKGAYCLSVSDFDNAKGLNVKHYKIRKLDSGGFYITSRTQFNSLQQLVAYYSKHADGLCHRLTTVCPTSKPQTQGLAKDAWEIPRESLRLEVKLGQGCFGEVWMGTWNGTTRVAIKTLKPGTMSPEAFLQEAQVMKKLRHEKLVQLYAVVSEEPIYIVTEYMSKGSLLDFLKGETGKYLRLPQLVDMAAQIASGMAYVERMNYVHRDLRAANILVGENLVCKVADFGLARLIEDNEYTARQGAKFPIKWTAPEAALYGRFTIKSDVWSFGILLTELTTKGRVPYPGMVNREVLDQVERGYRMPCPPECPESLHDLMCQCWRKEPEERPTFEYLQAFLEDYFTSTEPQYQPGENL
Chain of human Sirtuin 3 (SIRT3), SIRT3 (gene 23410) (Q9NTG7 whole entry, looked up): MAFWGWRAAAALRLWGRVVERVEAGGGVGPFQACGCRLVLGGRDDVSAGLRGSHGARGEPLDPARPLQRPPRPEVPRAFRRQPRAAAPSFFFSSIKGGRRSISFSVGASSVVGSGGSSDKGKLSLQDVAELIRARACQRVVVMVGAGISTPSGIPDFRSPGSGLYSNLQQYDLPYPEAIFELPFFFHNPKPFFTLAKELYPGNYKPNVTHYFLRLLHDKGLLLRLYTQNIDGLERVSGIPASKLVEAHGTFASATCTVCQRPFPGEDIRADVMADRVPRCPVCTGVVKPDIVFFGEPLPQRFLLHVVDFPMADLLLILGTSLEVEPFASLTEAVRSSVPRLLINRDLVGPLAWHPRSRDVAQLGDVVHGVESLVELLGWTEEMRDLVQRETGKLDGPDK

Structure (SMILES): O=S1(=O)CC(Cl)(Cl)C(Cl)(Cl)C1
- outcome [1]: inactive

Structure (SMILES): COc1ccc(C(C)=O)cc1
- outcome [2]: inactive

Structure (SMILES): C[C@]12CC[C@@H]3c4ccc(O)cc4CC[C@H]3[C@@H]1CC[C@@H]2O
- outcome [3]: inactive

Structure (SMILES): c1ccc(Sc2ccccc2)cc1
- outcome [4]: inactive

Structure (SMILES): Cc1cc(N)n(-c2ccccc2)n1
- outcome [4]: inactive

Structure (SMILES): C#C[C@]1(O)CC[C@H]2[C@@H]3CCc4cc(O)ccc4[C@H]3CC[C@@]21C
- AC50 [5]: 38.4 µM (active)
- outcome [6]: inactive
- AC50 [7]: 6.76 µM (active)

Structure (SMILES): CC(O)COCC(C)O (centres undefined)
- outcome [4]: inactive
